rTrxR1 inhibitor: inhibitors of rat thioredoxin reductase 1. O89049. recombinant rTrxR1, NADPH fluorescence consumption, selenite substrate. Potency, µM (doses to about 114 µM), for the others: at the top dose activity change, negative = inhibition, hits mostly inhibitors. actives 1% (n = 390,000); further: potency means the concentration at half of the fitted maximal effect; on the % scale 0 is the no-effect control and ±100 the full control effect; nearly all actives have a fitted effect of over 65% in size
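Rat TrxR1 (90 nM in the dispensed reagent) was pre-reduced with 400 uM NADPH for 5 min at room temperature, then incubated with compound for 15 min. After 400 uM selenite was added, NADPH fluorescence (Ex 340/Em 450 nm) was followed for 8 min.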
RGS4 inh: inhibitors of human regulator of G protein signaling 4; P49798; Transcreener GDP fluorescence polarization, RGS4-accelerated GTP hydrolysis; Potency, µM (highest dose often 114 µM), without a hit: top-dose activity change, negative = inhibition, hits mostly inhibitors; actives 0.039% (n = 390,000); AID 504845; further: potency means the concentration at half of the fitted maximal effect; on the % scale 0 is the no-effect control and ±100 the full control effect; nearly all actives have a fitted effect of over 75% in size
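MLSMR compounds (23 nl, pin-transferred) preincubated 10 min at room temperature with a 500nM (2x) first reagent, then RGS4 at 900nM (2x) plus Transcreener GDP mix added; fluorescence polarization (620/688 nm) read before and after 90 min at 30 °C.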
mIDH1 inhibitor: human IDH1 R132H inhibition; Potency, µM (titrated, usually from 76.6 µM), without a hit: at the top dose activity change, negative = inhibition, usual class: inhibitors; actives 0.093% (n = 390,000); AID 602179; IDH1-R132H enzyme, NADPH consumption, diaphorase/resazurin fluorescence; further: potency means the concentration at half of the fitted maximal effect; on the % scale 0 is the no-effect control and ±100 the full control effect; nearly all actives have a fitted effect of over 65% in size
Target sequence (O75874 whole entry R132H, stated change not applied): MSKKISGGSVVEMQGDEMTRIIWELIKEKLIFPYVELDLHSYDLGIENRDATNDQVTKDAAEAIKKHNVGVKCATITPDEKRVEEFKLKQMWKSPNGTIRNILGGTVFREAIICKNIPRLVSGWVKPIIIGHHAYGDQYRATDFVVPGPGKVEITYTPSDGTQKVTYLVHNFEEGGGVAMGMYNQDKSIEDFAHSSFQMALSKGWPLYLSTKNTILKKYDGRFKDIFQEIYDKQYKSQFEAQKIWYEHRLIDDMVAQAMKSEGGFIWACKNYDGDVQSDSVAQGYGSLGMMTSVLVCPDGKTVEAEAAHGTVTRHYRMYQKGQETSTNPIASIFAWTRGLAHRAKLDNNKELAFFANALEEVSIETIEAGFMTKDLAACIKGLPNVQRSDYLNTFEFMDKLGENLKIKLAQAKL
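IDH1-R132H (0.5 ug/mL) preincubated 30 min with compound, then NADPH (0.016 mM) and alpha-KG (2 mM) added; 80 min at RT, pH 7.5. Remaining NADPH coupled via diaphorase/resazurin to fluorescence (540/590 nm); concentration-response curves normalized to no-enzyme control.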
Eya2 inh: Eya2 (human) phosphatase inhibition; actives 0.006% (n = 330,000); O00167; recombinant Eya2, OMFP fluorescence dephosphorylation (OMFP is methylfluorescein phosphate); Potency, µM (doses to about 76.9 µM), for inactives: at the highest dose activity, negative = inhibition, hits mostly inhibitors; further: potency means the concentration at half of the fitted maximal effect; on the % scale 0 is the no-effect control and ±100 the full control effect
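Eya2 protein (added as 0.2 uM solution) was preincubated with compound for 10 min at ambient temperature in 50 mM HEPES pH 7.5, 50 mM NaCl, 5 uM MgCl2, 0.05% BSA, 1 mM DTT. OMFP (added at 50 uM) then reacted 10 min; fluorescence read at 485/525 nm.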
TrxR1 substrate: is turned over as a substrate by rat TrxR1. O89049. purified TrxR1 substrate turnover, NADPH consumption readout. Potency, µM (top dose mostly 114 µM), inactives show at the highest dose activity change, negative = substrate turnover. actives 0.01% (n = 390,000); further: potency means the concentration at half of the fitted maximal effect; on the % scale 0 is the no-effect control and ±100 the full control effect; nearly all actives have a fitted effect of over 50% in size
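Rat TrxR1, dispensed at 90 nM, was prereduced with 400 uM NADPH (final) for 5 min at ~22 deg C, then incubated with compound 15 min before 400 uM selenite. A first-read NADPH fluorescence drop versus no-compound background flagged substrates.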
IDH1 autofl: autofluorescence interference, mutant IDH1 hit counter-screen; shares compounds with mIDH1 inhibitor; inhibition of signal, % at 51.2 µM; Resorufin detection reagent fluorescence interference, cell-free; 750 tested, under 10 active; AID 623980;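 further: 0% = wells with normal resorufin and full inhibition = wells lacking resorufin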
IDH1 WT: inhibits human wild-type IDH1, mutant selectivity check; AID 623995; WT IDH1 enzyme, NADPH diaphorase/resazurin fluorescence; actives 9% (n = 750); shares compounds with mIDH1 inhibitor; Potency, µM (top dose mostly 115 µM), for inactives: top-dose activity change, negative = inhibition, hits mostly inhibitors;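 further: potency means the concentration at half of the fitted maximal effect; 0% = full WT IDH1 enzyme control and full inhibition = no enzyme wells; nearly all actives have a fitted effect of over 55% in size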
Target sequence (O75874 whole entry, looked up): as the sequence (O75874 whole entry R132H, stated change not applied) above, with H132R counted along it
mIDH1 confirm: mutant IDH1 (human) inhibition, confirmed. AID 624002. IDH1 R132H enzyme, NADPH diaphorase/resazurin fluorescence. Potency, µM (top dose mostly 76.6 µM), for the others: at the highest dose activity change, negative = inhibition, usual class: inhibitors. actives 83% (n = 750). shares compounds with mIDH1 inhibitor; further: potency means the concentration at half of the fitted maximal effect; nearly all actives have a fitted effect of over 50% in size
* marks the source's active call; other numbers are inactive results; u = inconclusive; x = no result shown; ! = not active in a repeat; [ ] = remark or other dose. Sampled rows, rich in hits. Any-hit rate of the full collection: about 1.1%. The call rests on the fitted dose curve; in most records, active means well fitted curve in the direction sought with a large enough effect; inconclusive means small, poorly fitted or top-dose-only effect, or another doubt; inactive means no such curve, though single readings can be large; an effect the other way counts as inactive or inconclusive.

SMILES	rTrxR1 inhibitor	RGS4 inh	mIDH1 inhibitor	Eya2 inh	TrxR1 substrate	IDH1 autofl	IDH1 WT	mIDH1 confirm
CC(=O)N1CCc2c(sc3c2c(=O)n(CCc2ccccc2)c(=O)n3Cc2ccccc2C)C1	23%	-8%	13µM*	x	-4%	-11	1%	11µM*
CCOC(=O)c1c(NC(=O)/C=C/C(=O)O)sc(C)c1-c1ccc(C)c(C)c1	-17%	-29%[56.9 µM]	23µM*	18%	-14%	-4	u	45µM*
COc1ccc([C@@H]2OC2(C(N)=O)C(N)=O)cc1	20%	-2%[11.4 µM]	0%	-14%	0%	x	x	x
Cc1ccc(C)c(N(C(=O)c2ccco2)C(C(=O)NC2CCCC2)c2ccco2)c1 (stereo unspecified)	11%	21%	46µM*	-3%	-1%	-4	13%	20µM*
COc1ccc(S(=O)(=O)N2CCOCC2)cc1NC(=O)CC1CCCC1	9%	-18%	0%	9%	-4%	x	x	x
CCC(C)N(C(=O)COC(=O)CNC(=O)c1sc2ccccc2c1Cl)C1CCS(=O)(=O)C1 (stereo unspecified)	-14%	-7%	-1%	0%	-9%	x	x	x
Cc1ccc(C2c3c(-c4cc(C)ccc4O)n[nH]c3C(=O)N2Cc2ccco2)cc1 (stereo unspecified)	7%	12%	35µM*	x	-12%	-4	-4%	45µM*
CCOC(=O)COn1c(=O)c(-c2cc3ccccc3o2)[n+]([O-])c2ccccc21	20%[57.1 µM]	12%	-3%	-1%	17%[57.1 µM]	x	x	x
COc1cccc(CNC(=O)CCCN2C(=O)CSc3c2c(C)nn3-c2ccccc2)c1OC	6%[57.1 µM]	11%	0%	x	-5%[57.1 µM]	x	x	x
NNC(=O)CN1C(c2ccc(Cl)cc2)=Nc2ccc(Br)cc2C1c1ccccc1 (stereo unspecified)	0%	3%[56.9 µM]	u	-1%	-3%	-13	u	-13%
CN(C)Cc1c(C(=O)N/N=C/c2ccccc2OCc2c(F)cccc2Cl)nnn1-c1nonc1N	5%	-3%	37µM*	14%	-6%	-4	0%	7.1µM*
COc1ccccc1NC(=O)CSC1=Nc2ccccc2C2=NC(CC(=O)NCc3ccccc3)C(=O)N12 (stereo unspecified)	15%[57.1 µM]	22%	-18%	x	-3%[57.1 µM]	x	x	x
COc1ccc([C@H]2CC(=O)C=C(c3ccc(Cl)c(F)c3)C2)cc1	17%[57.1 µM]	23%	-10%	3%	-7%	x	x	x
CC1(C)Oc2ccc3ccc(=O)oc3c2/C(=C/Nc2ccccn2)C1=O	2%[57.1 µM]	22%	29µM*	0%	-1%[57.1 µM]	-7	39%	11µM*
Cc1cc(C)c(O)c(-c2n[nH]c3c2C(c2cccc(O)c2)N(Cc2ccco2)C3=O)c1 (stereo unspecified)	2%	0%[11.4 µM]	16µM*	u	-11%	-8	50µM*	22µM*
Cc1ccc(-c2nc3ccccn3c2Nc2ccccc2C)s1	40%	3%	-15%	x	39%	x	x	x
CC(C)(C)NC(=O)CSc1nc2ccc(Nc3nc(N4CCOCC4)nc(N4CCOCC4)n3)cc2s1	21%	-23%	u	1%	0%	-2	-5%	20µM*

Source: PubChem BioAssay
